According to PubChem BioAssay AID1159580 (chemical genetic matrix, 2015):
About 2,000 (36%) of roughly 5,500 compounds were called active. Roughly 18% stayed inconclusive and do not appear here. This is one part of the list. A number with no mark means an inactive call. No stated cut-off is given here; in the data, active means normalized growth mostly below about 0.91 (no sharp cut-off); inconclusive means no clear call, values can overlap the other calls; inactive means mostly above about 0.92.

Experiment: chemical genetic growth profiling, strain panel (AID 1159580);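 further: tested at 20 µM; growth read once vehicle control cultures reached saturation at 30 °C; 1 = growth at the plate median or of vehicle wells; lower values mean less growth of the strain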
Settings: growth OD
[1] = S. cerevisiae deletion strains, locus YDL101C, strain DUN1, hits give low values
[2] = S. cerevisiae deletion strains, locus YHR030C, strain SLT2, hits give low values

SMILES: C/C(=N/Nc1c(Cl)cc(Cl)cc1Cl)c1cc(F)ccc1OC(=O)c1ccccc1F
- normalized growth (S. cerevisiae deletion strains, locus YAL013W, strain DEP1, hits give low values): 0.99
- normalized growth (S. cerevisiae deletion strains, locus YBR229C, strain ROT2, hits give low values): 0.978
- normalized growth [1]: 0.969
- normalized growth (S. cerevisiae deletion strains, locus YDL134C, strain PPH21, hits give low values): 1.03
- normalized growth (S. cerevisiae deletion strains, locus YDR150W, strain NUM1, hits give low values): 0.991
- normalized growth (S. cerevisiae deletion strains, locus YEL061C, strain CIN8, hits give low values): 1.04
- normalized growth (S. cerevisiae deletion strains, locus YGR078C, strain PAC10, hits give low values): 0.983
- normalized growth [2]: 1.04
- normalized growth (S. cerevisiae deletion strains, locus YHR087W, strain rtc3, hits give low values): 0.978
- normalized growth (S. cerevisiae deletion strains, locus YJR043C, strain POL32, hits give low values): 0.968
- normalized growth (S. cerevisiae deletion strains, locus YJR075W, strain HOC1, hits give low values): 0.984
- normalized growth (S. cerevisiae deletion strains, locus YKL190W, strain CNB1, hits give low values): 1.03
- normalized growth (S. cerevisiae deletion strains, locus YLR039C, strain RIC1, hits give low values): 1.02
- normalized growth (S. cerevisiae deletion strains, locus YLR058C, strain SHM2 (second series), hits give low values): 1.01
- normalized growth (S. cerevisiae deletion strains, locus YLR085C, strain ARP6, hits give low values): 1.11
- normalized growth (S. cerevisiae deletion strains, locus YLR262C, strain YPT6, hits give low values): 0.957
- normalized growth (S. cerevisiae deletion strains, locus YML094W, strain GIM5, hits give low values): 1.01
- normalized growth (S. cerevisiae deletion strains, locus YMR219W, strain ESC1, hits give low values): 0.966
- normalized growth (S. cerevisiae deletion strains, locus YMR263W, strain SAP30, hits give low values): 0.996
- normalized growth (S. cerevisiae deletion strains, locus YNL128W, strain TEP1, hits give low values): 1.03
- normalized growth (S. cerevisiae deletion strains, locus YNL153C, strain GIM3, hits give low values): 0.953
- normalized growth (S. cerevisiae deletion strains, locus YNL298W, strain CLA4 (second series), hits give low values): 1.07
- normalized growth (S. cerevisiae deletion strains, locus YNL322C, strain KRE1, hits give low values): 1.01
- normalized growth (S. cerevisiae deletion strains, locus YNR030W, strain Alg12, hits give low values): 1.03
- normalized growth (S. cerevisiae deletion strains, locus YOL006C, strain TOP1, hits give low values): 1.06
- normalized growth (S. cerevisiae deletion strains, locus YPL055C, strain LGE1, hits give low values): 0.981
- normalized growth (S. cerevisiae deletion strains, locus YPL241C, strain CIN2, hits give low values): 0.972
- normalized growth (S. cerevisiae deletion strains, locus YPR135W, strain CTF4, hits give low values): 0.962
- normalized growth (S. cerevisiae strains, strain wild type, hits give low values): 1.03

SMILES: C/C(=N/Nc1ccccc1)c1cc(Cl)cc(Cl)c1O
- normalized growth (S. cerevisiae deletion strains, locus YAR019C, strain CDC15, hits give low values): 0.964
- normalized growth (S. cerevisiae deletion strains, locus YBL105C, strain PKC1, hits give low values): 0.977
- normalized growth (S. cerevisiae deletion strains, locus YBR135W, strain CKS1, hits give low values): 0.954
- normalized growth (S. cerevisiae deletion strains, locus YBR136W, strain MEC1, hits give low values): 0.954
- normalized growth (S. cerevisiae deletion strains, locus YBR160W, strain CDC28, hits give low values): 0.958
- normalized growth (S. cerevisiae deletion strains, locus YDL017W, strain CDC7, hits give low values): 0.964
- normalized growth (S. cerevisiae deletion strains, locus YDL028C, strain MPS1, hits give low values): 0.967
- normalized growth [1]: 0.969
- normalized growth (S. cerevisiae deletion strains, locus YDL108W, strain KIN28, hits give low values): 0.954
- normalized growth (S. cerevisiae deletion strains, locus YDL132W, strain cdc53, hits give low values): 0.956
- normalized growth (S. cerevisiae deletion strains, locus YDL214C, strain PRR2, hits give low values): 0.785
- normalized growth (S. cerevisiae deletion strains, locus YDR052C, strain DBF4, hits give low values): 0.968
- normalized growth (S. cerevisiae deletion strains, locus YDR054C, strain cdc34, hits give low values): 0.966
- normalized growth (S. cerevisiae deletion strains, locus YDR226W, strain ADK1, hits give low values): 0.954
- normalized growth (S. cerevisiae deletion strains, locus YDR477W, strain SNF1, hits give low values): 0.734
- normalized growth (S. cerevisiae deletion strains, locus YER123W, strain YCK3, hits give low values): 0.734
- normalized growth (S. cerevisiae deletion strains, locus YER133W, strain GLC7, hits give low values): 0.825
- normalized growth (S. cerevisiae deletion strains, locus YFL009W, strain cdc4, hits give low values): 0.964
- normalized growth (S. cerevisiae deletion strains, locus YFL029C, strain CAK1, hits give low values): 0.955
- normalized growth (S. cerevisiae deletion strains, locus YFR003C, strain YPI1, hits give low values): 0.962
- normalized growth (S. cerevisiae deletion strains, locus YFR019W, strain FAB1, hits give low values): 0.834
- normalized growth (S. cerevisiae deletion strains, locus YFR028C, strain CDC14, hits give low values): 0.93
- normalized growth (S. cerevisiae deletion strains, locus YGR040W, strain KSS1, hits give low values): 0.746
- normalized growth (S. cerevisiae deletion strains, locus YGR052W, strain FMP48, hits give low values): 0.804
- normalized growth (S. cerevisiae deletion strains, locus YGR092W, strain DBF2, hits give low values): 0.658
- normalized growth [2]: 0.308 (active)
- normalized growth (S. cerevisiae deletion strains, locus YHR079C, strain IRE1, hits give low values): 0.748
- normalized growth (S. cerevisiae deletion strains, locus YHR082C, strain KSP1, hits give low values): 0.731
- normalized growth (S. cerevisiae deletion strains, locus YHR205W, strain SCH9, hits give low values): 0.694
- normalized growth (S. cerevisiae deletion strains, locus YIL147C, strain SLN1, hits give low values): 0.968
- normalized growth (S. cerevisiae deletion strains, locus YJL095W, strain BCK1, hits give low values): 0.815
- normalized growth (S. cerevisiae deletion strains, locus YJL128C, strain PBS2, hits give low values): 0.884
- normalized growth (S. cerevisiae deletion strains, locus YJL157C, strain FAR1, hits give low values): 0.79
- normalized growth (S. cerevisiae deletion strains, locus YJR016C, strain ILV3, hits give low values): 0.954
- normalized growth (S. cerevisiae deletion strains, locus YJR066W, strain TOR1 (second series), hits give low values): 0.829
- normalized growth (S. cerevisiae deletion strains, locus YJR066W, strain TOR1, hits give low values): 0.66
- normalized growth (S. cerevisiae deletion strains, locus YKL048C, strain ELM1, hits give low values): 0.87
- normalized growth (S. cerevisiae deletion strains, locus YKL067W, strain YNK1, hits give low values): 0.851
- normalized growth (S. cerevisiae deletion strains, locus YKL101W, strain HSL1, hits give low values): 0.798
- normalized growth (S. cerevisiae deletion strains, locus YKL193C, strain SDS22, hits give low values): 0.948
- normalized growth (S. cerevisiae deletion strains, locus YKL203C, strain TOR2, hits give low values): 0.745
- normalized growth (S. cerevisiae deletion strains, locus YLR113W, strain HOG1, hits give low values): 0.792 (active)
- normalized growth (S. cerevisiae deletion strains, locus YLR133W, strain CKI1, hits give low values): 0.731 (active)
- normalized growth (S. cerevisiae deletion strains, locus YLR403W, strain SFP1, hits give low values): 0.681
- normalized growth (S. cerevisiae deletion strains, locus YML070W, strain DAK1, hits give low values): 0.81
- normalized growth (S. cerevisiae deletion strains, locus YMR001C, strain CDC5, hits give low values): 0.954
- normalized growth (S. cerevisiae deletion strains, locus YMR205C, strain PFK2 (second series), hits give low values): 0.862
- normalized growth (S. cerevisiae deletion strains, locus YMR277W, strain FCP1, hits give low values): 0.95
- normalized growth (S. cerevisiae deletion strains, locus YNL006W, strain LST8, hits give low values): 0.966
- normalized growth (S. cerevisiae deletion strains, locus YNL020C, strain ARK1, hits give low values): 0.647 (active)
- normalized growth (S. cerevisiae deletion strains, locus YNL161W, strain CBK1, hits give low values): 0.964
- normalized growth (S. cerevisiae deletion strains, locus YNL183C, strain NPR1, hits give low values): 0.872
- normalized growth (S. cerevisiae deletion strains, locus YNL207W, strain RIO2, hits give low values): 0.958
- normalized growth (S. cerevisiae deletion strains, locus YNL222W, strain SSU72, hits give low values): 0.961
- normalized growth (S. cerevisiae deletion strains, locus YNL307C, strain MCK1 (second series), hits give low values): 0.632 (active)
- normalized growth (S. cerevisiae deletion strains, locus YOL078W, strain AVO1, hits give low values): 0.961
- normalized growth (S. cerevisiae deletion strains, locus YOL136C, strain PFK27, hits give low values): 0.764
- normalized growth (S. cerevisiae deletion strains, locus YOR061W, strain CKA2, hits give low values): 0.784
- normalized growth (S. cerevisiae deletion strains, locus YOR119C, strain RIO1, hits give low values): 0.732
- normalized growth (S. cerevisiae deletion strains, locus YOR231W, strain MKK1, hits give low values): 0.855
- normalized growth (S. cerevisiae deletion strains, locus YOR329C, strain SCD5, hits give low values): 0.974
- normalized growth (S. cerevisiae deletion strains, locus YPL031C, strain PHO85, hits give low values): 0.742
- normalized growth (S. cerevisiae deletion strains, locus YPL153C, strain RAD53, hits give low values): 0.78
- normalized growth (S. cerevisiae deletion strains, locus YPL204W, strain HRR25, hits give low values): 0.737
- normalized growth (S. cerevisiae deletion strains, locus YPL209C, strain IPL1, hits give low values): 0.965
- normalized growth (S. cerevisiae deletion strains, locus YPL256C, strain CLN2, hits give low values): 0.774 (active)
- normalized growth (S. cerevisiae deletion strains, locus YPR025C, strain CCL1, hits give low values): 0.963
- normalized growth (S. cerevisiae deletion strains, locus YPR106W, strain ISR1, hits give low values): 0.942
- normalized growth (S. cerevisiae deletion strains, locus YPR111W, strain DBF20, hits give low values): 0.938
- normalized growth (S. cerevisiae deletion strains, strain NNK1, hits give low values): 0.951
- normalized growth (S. cerevisiae deletion strains, strain TSCII, hits give low values): 0.967
